Bioassay records: PubChem, several laboratories
ADAM17 inh: ADAM17 inhibition, QFRET primary screen; P78536; recombinant ADAM17, EDANS/DABCYL FRET peptide cleavage; inhibition, % at 6.95 µM; hit rate 0.83% among 370,000; AID 720648;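 active means inhibition above the mean of compounds lying between control limits plus 3 SD, set per campaign, cut at about 8.5% in these data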;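 further: 0% = DMSO-only wells as the low control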
Target sequence (P78536 215-824 limits assumed): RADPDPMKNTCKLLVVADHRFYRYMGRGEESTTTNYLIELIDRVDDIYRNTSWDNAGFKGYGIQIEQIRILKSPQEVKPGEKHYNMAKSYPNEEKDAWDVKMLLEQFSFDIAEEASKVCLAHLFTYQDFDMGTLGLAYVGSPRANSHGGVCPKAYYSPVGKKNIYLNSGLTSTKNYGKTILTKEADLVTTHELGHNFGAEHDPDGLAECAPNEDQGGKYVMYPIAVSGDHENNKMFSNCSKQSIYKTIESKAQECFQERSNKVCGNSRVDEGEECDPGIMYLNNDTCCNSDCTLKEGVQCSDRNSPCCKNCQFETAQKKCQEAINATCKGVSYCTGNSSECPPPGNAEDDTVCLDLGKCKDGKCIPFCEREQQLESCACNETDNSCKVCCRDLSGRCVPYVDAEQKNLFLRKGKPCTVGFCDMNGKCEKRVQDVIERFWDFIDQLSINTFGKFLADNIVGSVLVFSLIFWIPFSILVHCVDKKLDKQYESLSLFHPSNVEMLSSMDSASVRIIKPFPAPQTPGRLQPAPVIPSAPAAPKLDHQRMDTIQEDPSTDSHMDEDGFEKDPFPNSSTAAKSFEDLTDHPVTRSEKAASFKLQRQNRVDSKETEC
FGF22 binding: shifts melting point of recombinant human FGF22 | hit rate 1.5% among 340,000 | Q9HCT0 | AID 651658 | recombinant FGF22 thermal shift, SYPRO orange fluorescence; percent of sucrose octasulfate shift, DMSO zero | activity (Tm shift, normalised), % at 9.99 µM;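 active means mean Tm shift, scaled 0 neutral to 100 positive control, at about 1.3% or above, every replicate too, limit read from the data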
KLK7 zymogen act: proKLK7 (human) activation, primary screen; AID 652039; purified proKLK7, EDANS-DABCYL substrate fluorescence; 100% is mature enzyme control, 0% vehicle; P49862; activation, % at 7 µM; hit rate 0.9% among 370,000;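 active means activation above the mean of all tested compounds plus 3 SD, computed per campaign excluding outliers beyond control limits, cut at about 13% in these data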
Ecoli rRNA inh: inhibits bacterial ribosomal RNA function over humanized ribosomes; E. coli WT GFP vs humanized-ribosome RFP mutants, fluorescence, 24 h; stronger effect = lower value; DMSO median 0, no signal -100; GFP signal change (wild-type ribosome), % (no concentration beside the values); hit rate 1.6% among 350,000; AID 720706;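 active means significant combined selectivity score with lowered wild-type GFP, culture density cut under 30%, mutant RFP and density less affected; inactive means any of these conditions unmet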
ADAM10 inh: ADAM10 inhibition, QFRET primary screen | AID 720582 | inhibition, % at 7 µM | O14672 | hit rate 0.62% among 370,000 | recombinant ADAM10, EDANS/DABCYL FRET peptide cleavage, 3 h;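 active means inhibition above a per-campaign cutoff equal to the mean of compounds falling between control-based bounds plus 3 SD, cut at about 20% in these data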;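 further: 0% = DMSO wells while the 100% control is not disclosed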
ADAM10 ctr: ADAM10 inhibition, counter-screen for ADAM17 exosite hits; shares compounds with ADAM17 inh; recombinant ADAM10, EDANS/DABCYL FRET peptide cleavage, 3 h; inhibition, % at 6.95 µM; hit rate 47% among 2,900; AID 743256;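 active means mean inhibition over the triplicate runs exceeds the activity threshold set in the earlier primary screen, cut at about 20% in these data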;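 further: 0% = DMSO wells and 100% = marimastat wells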
ADAM17 confirm: human ADAM17 inhibition, confirmation | shares compounds with ADAM17 inh | hit rate 65% among 2,900 | recombinant ADAM17, EDANS/DABCYL QFRET peptide cleavage | inhibition, % at 6.95 µM;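 active means mean inhibition across replicates above the hit cutoff set in the primary screen, cut at about 8.5% in these data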;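 further: 0% = DMSO wells and 100% = marimastat wells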
* = called active by the depositor. This is a sample that favours compounds with a hit; in the whole collection about 3.8% have one here.

Results for CCCNC(=O)N1CC(=O)N2[C@H](CO)[C@@H](c3ccc(C#Cc4cccc(F)c4)cc3)[C@H]2C1 ?
Ecoli rRNA inh: -32

How did Fc1ccccc1Cn1nnc2c(-n3ccnc3)ncnc21 do in these assays?
ADAM17 inh: 8.7*; KLK7 zymogen act: 0; ADAM10 inh: 10; ADAM10 ctr: -8; ADAM17 confirm: 0

What do the screens show for `CCOc1[nH]n(-c2ccc(Cl)cc2)c(=O)c1C=NCC(=O)OC`?
ADAM17 inh: 0; FGF22 binding: 0; KLK7 zymogen act: -1; Ecoli rRNA inh: 10; ADAM10 inh: 0

What do the screens show for `C[C@@H]1CN([C@@H](C)CO)C(=O)Cc2cc(NC(=O)Nc3ccc(F)cc3)ccc2O[C@H]1CN(C)C(=O)Nc1ccc2c(c1)OCO2`?
FGF22 binding: 0; Ecoli rRNA inh: -2

How did Cn1cc([N+](=O)[O-])c(C(=O)NNC(=O)c2ccc([N+](=O)[O-])cc2)n1 do in these assays?
ADAM17 inh: 8.8*; FGF22 binding: 0; KLK7 zymogen act: -1; Ecoli rRNA inh: 2; ADAM10 inh: 5; ADAM10 ctr: 8; ADAM17 confirm: 9

What do the screens show for `COc1ccc(CCN(Cc2cccs2)S(=O)(=O)c2ccc(F)cc2)cc1OC`?
ADAM17 inh: 15*; KLK7 zymogen act: 0; ADAM10 inh: 19; ADAM10 ctr: 10; ADAM17 confirm: 7

What do the screens show for `Cc1ccc(NC(=O)C(OC(=O)c2cc(C)oc2C)c2ccccc2)cc1` (centres undefined)?
ADAM17 inh: 11*; FGF22 binding: 0; KLK7 zymogen act: 0; Ecoli rRNA inh: 0; ADAM10 inh: 14; ADAM10 ctr: 16; ADAM17 confirm: 12*

Results for COc1ccccc1N1CCN(/N=C/c2cc(OC)c(O)c(OC)c2)CC1 ?
ADAM17 inh: -3; FGF22 binding: 0; KLK7 zymogen act: -1; Ecoli rRNA inh: 3; ADAM10 inh: 0

Results for Cc1nc2ccccc2c2c(N)cccc12 ?
ADAM17 inh: -2; FGF22 binding: 0; KLK7 zymogen act: 0; Ecoli rRNA inh: 6; ADAM10 inh: -2

How did Cc1ccc(S(=O)(=O)N2CCCCC2)cc1NC(=O)CNc1ccc(C(F)(F)F)cc1 do in these assays?
ADAM17 inh: 9.4*; FGF22 binding: 0; KLK7 zymogen act: 0; Ecoli rRNA inh: 1; ADAM10 inh: 17; ADAM10 ctr: 17; ADAM17 confirm: 11*

What do the screens show for `COc1ccc(CN2C[C@@H](O)COC[C@@H]3O[C@H](CC(=O)NCCN4CCCC4)CC[C@H]32)cc1`?
FGF22 binding: 0; Ecoli rRNA inh: -1

How did O=C(CCC(=O)c1cccs1)OCC(=O)N1CCN(C(=O)c2ccco2)CC1 do in these assays?
ADAM17 inh: 1; KLK7 zymogen act: 0; ADAM10 inh: 0

What do the screens show for `C[C@H](NC(=O)C[C@H]1CC[C@@H](NC(=O)Cc2ccccn2)[C@@H](CO)O1)c1ccccc1`?
FGF22 binding: -1; Ecoli rRNA inh: 2

What do the screens show for `C/C=C/c1ccc([C@@H]2[C@H](CO)N(Cc3cncnc3)C23CN(C(=O)CC)C3)cc1`?
FGF22 binding: 0; Ecoli rRNA inh: 2

What do the screens show for `Cc1cccc(CSCCNC(=O)c2ccc(N(C)S(=O)(=O)c3ccccc3)cc2)c1`?
ADAM17 inh: 11*; KLK7 zymogen act: 0; ADAM10 inh: 19; ADAM10 ctr: 23*; ADAM17 confirm: 12*

What do the screens show for `CO[C@H]1CN(C)C(=O)c2cc(NC(=O)C3CC3)ccc2OC[C@@H](C)N(C(=O)c2ccccc2F)C[C@H]1C`?
FGF22 binding: 0; Ecoli rRNA inh: 1

How did COc1ccc(N2CCC(CNC(=O)Nc3ccccc3)C2)cc1 (centres undefined) do in these assays?
ADAM17 inh: 14*; KLK7 zymogen act: -1; ADAM10 inh: 9; ADAM10 ctr: 3; ADAM17 confirm: 8

What do the screens show for `COc1ccc(Nc2nnc(SC(C(=O)Nc3cc(C)ccc3C)c3ccccc3)s2)cc1` (centres undefined)?
ADAM17 inh: 1; FGF22 binding: 0; KLK7 zymogen act: 0; Ecoli rRNA inh: -1; ADAM10 inh: 8

Results for CC(Sc1nc2cc(Cl)ccc2s1)C(=O)Nc1cccc(S(=O)(=O)N2CCOCC2)c1 (centres undefined) ?
ADAM17 inh: 9.5*; KLK7 zymogen act: 0; Ecoli rRNA inh: -9; ADAM10 inh: 15; ADAM10 ctr: 24*; ADAM17 confirm: 15*

How did CC1=Nc2cc(C(=O)NCCN3CCOCC3)ccc2Sc2c(C)ccc(C)c21 do in these assays?
ADAM17 inh: 9.3*; FGF22 binding: 0; KLK7 zymogen act: 1; Ecoli rRNA inh: -2; ADAM10 inh: 1; ADAM10 ctr: -15; ADAM17 confirm: 0

How did COCCN1C(=O)N(c2cccc(OC)c2)C(=O)C1CC(=O)Nc1ccc(OC)cc1 (centres undefined) do in these assays?
ADAM17 inh: -1; FGF22 binding: 0; KLK7 zymogen act: 0; Ecoli rRNA inh: 7; ADAM10 inh: 10

What do the screens show for `O=[N+]([O-])c1ccc(Cl)c(C2Nc3cccc4cccc(c34)N2)c1`?
ADAM17 inh: 11*; KLK7 zymogen act: -2; ADAM10 inh: 32*; ADAM10 ctr: 17; ADAM17 confirm: 10*

What do the screens show for `COc1ccc(NC(=O)c2cc3sccc3n2Cc2ccc(F)cc2)cc1OC`?
ADAM17 inh: 9.8*; KLK7 zymogen act: 5; ADAM10 inh: 15; ADAM10 ctr: 3; ADAM17 confirm: 7

Results for CC(C)c1ccc(S(=O)(=O)N2CCN(C(=S)NCc3ccco3)CC2)cc1 ?
ADAM17 inh: 9.5*; KLK7 zymogen act: 0; ADAM10 inh: 5; ADAM10 ctr: 28*; ADAM17 confirm: 17*

What do the screens show for `O=C(CCc1nc(-c2ccccc2)no1)NC1CCCCC1`?
ADAM17 inh: 9.0*; KLK7 zymogen act: 0; ADAM10 inh: 3; ADAM10 ctr: -5; ADAM17 confirm: 2

How did CN(C(=O)CCN1CCCO1)C1CCCN(Cc2ccccc2F)C1 (centres undefined) do in these assays?
ADAM17 inh: 9.0*; FGF22 binding: 0; KLK7 zymogen act: 0; Ecoli rRNA inh: 2; ADAM10 inh: -2; ADAM10 ctr: 15; ADAM17 confirm: 7

What do the screens show for `Cc1noc(C)c1NC(=O)Nc1ccc2c(c1)C(=O)N([C@@H](C)CO)C[C@H](C)[C@H](CN(C)Cc1ccncc1)OCCCC[C@H](C)O2`?
FGF22 binding: 0; Ecoli rRNA inh: 1
